Hits are enriched below; roughly 17% of the tested compounds scored in any of these assays.
DT40 TDP1 CPT: qHTS for Inhibitors of human tyrosyl-DNA phosphodiesterase 1 (TDP1): qHTS in cells in presence of CPT. chicken DT40 Tdp1-/-;hTDP1 cells + 20 nM CPT, ATP luminescence, 48 h. Potency, µM (series often up to 46.2 µM), for the others: top-dose activity change, negative = growth inhibition, actives largely listed as inhibitors. 420,000 tested, 12% active. AID 686979, 2013; note: % is set by controls: 0 for no effect and ±100 for the full control effect; nearly all actives have a fitted effect of over 55% in size
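Cell growth measured by CellTiter-Glo luminescence after a minimum 48 h, 37 C compound exposure with 20 nM CPT in Tdp1-knockout DT40 cells stably expressing hTDP1, seeded 400/well; qHTS titration format.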
DT40 TDP1 no CPT: qHTS for Inhibitors of human tyrosyl-DNA phosphodiesterase 1 (TDP1): qHTS in cells in absence of CPT. DT40 Tdp1-/- hTDP1 cells, no CPT, ATP luminescence, 48 h. Potency, µM (highest dose often 46.2 µM), for the others: top-dose activity change, negative = growth inhibition, actives largely listed as inhibitors. 420,000 tested, 15% active. AID 686978, 2013; note: % is set by controls: 0 for no effect and ±100 for the full control effect; nearly all actives have a fitted effect of over 55% in size
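Growth of hTDP1-complemented DT40 Tdp1-knockout cells is measured by ATP luminescence after at least 48 hr compound exposure at 37 °C, with DMSO substituting for the 20 nM CPT used in the parallel screen.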
HT1080-NT tox: qHTS for induction of synthetic lethality in tumor cells producing 2HG: qHTS for the HT-1080-NT fibrosarcoma cell line; HT-1080-NT fibrosarcoma viability, CellTiter-Glo ATP luminescence, 48 h; Potency, µM (doses to about 46.1 µM), for inactives: at the highest dose activity, negative = less viability, hits mostly cytotoxic; 360,000 tested, 1.6% active; AID 686970, 2013;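 note: NT is the 2HG producing partner of a matched IDH1 knockdown line; 0% = DMSO-treated cells and -100% = media-only wells without cells; nearly all actives have a fitted effect of over 55% in size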
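Viability by CellTiter-Glo luminescence after 48 h compound exposure at 37C of HT-1080-NT cells (750/well, RPMI, 5% FBS). % activity scaled between DMSO wells and medium-only wells, then curve-fitted and categorized by curve class.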
TGFb SMAD3 inh: qHTS for Inhibitors of TGF-b; HepG2 CAGA-GFP TGF-b/SMAD3 reporter, GFP fluorescence, 18 h; TGF-beta stimulated, 500 pg/mL final; Potency, µM (titrated, usually from 46.1 µM), for the others: top-dose activity, negative = inhibition, usual class: inhibitors; 410,000 tested, 1.2% active; note: % is set by controls: 0 for no effect and ±100 for the full control effect; nearly all actives have a fitted effect of over 65% in size
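Read-out: total well GFP (ex488/em500-530) summed from mean per-cell fluorescence. Cells: HEPG2 CAGA-GFP, 1% FBS DMEM, 18 h at 37 degrees C with 500 pg/mL final TGF-beta. Unstimulated wells served as the full-inhibition control; stimulated DMSO wells = 0%.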
HT1080 IDH1KD tx: qHTS for induction of synthetic lethality in tumor cells producing 2HG: qHTS for the HT-1080-IDH1KD cell line; HT-1080 IDH1 knockdown viability, ATP luminescence, 48 h; 360,000 tested, 2% active; Potency, µM (series often up to 46.1 µM), inactives show top-dose activity, negative = toxicity, usual class: cytotoxic; AID 686971, 2013;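 note: 0% = DMSO wells and -100% = cell-free medium wells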
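IDH1KD HT-1080 cells, 750/well, RPMI + 5% FBS; compound pinned after 2 h settling; 48 h, 37 °C; CellTiter-Glo luminescence; % activity normalised to DMSO and no-cell wells; curves fitted, classed by r2 and efficacy.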
HepG2 viability: qHTS for Inhibitors of TGF-b: Cytotox Counterscreen. AID 588856, 2011. 410,000 tested, 0.76% active. HepG2 CAGA-GFP viability, ATP luminescence, 18 h. Potency, µM (titrated, usually from 46.1 µM), for inactives: at the highest dose activity change, negative = cytotoxicity, hits mostly cytotoxic
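CellTiter-Glo luminescence gave cytotoxicity after 18 hours at 37 degrees C. The cells were HepG2 CAGA-GFP in 1% FBS DMEM, stimulated with 500 pg/mL TGF-beta after compound addition. %Activity was normalised to no-cell wells (complete cell-killing) and DMSO (no toxicity), and curves were fitted and classified.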
Starred values were filed as active, the others as inactive; ? = inconclusive; · = no result given; [ ] = dose if it differs, or a comment. Calls come from the whole dose curve; as a rule, active = well fitted curve in the direction sought with a large enough effect; inconclusive = small, poorly fitted or top-dose-only effect, or another doubt; inactive = no such curve, though single readings can be large; an effect the other way counts as inactive or inconclusive. Potency is the fitted concentration of half-maximal effect.

SMILES | DT40 TDP1 CPT | DT40 TDP1 no CPT | HT1080-NT tox | TGFb SMAD3 inh | HT1080 IDH1KD tx | HepG2 viability
C=CCn1c(C)cc(C(=O)COC(=O)CCc2cc(OC)c(OC)c(OC)c2)c1C | -0.4% | -0.3% | 0.3% | 0.5% | 4.3% | -1.9%
C1=C(c2ccccc2)CCN(c2nc3ccccc3n3cnnc23)C1 | ? | 16.4µM* | -8.1% | -5.0% | -0.9% | -23.7%
CS(=O)(=O)Nc1ccc(C2=NN(S(=O)(=O)c3ccc(F)cc3)C(c3ccco3)C2)cc1 (stereo not drawn) | -29.3% | -3.9% | ? | ? | ? | -74.8%
O=C(NC1CCN(Cc2ccccc2)CC1)c1cc(S(=O)(=O)N2CCOCC2)ccc1Cl | ? | -26.1% | -0.4% | -8.6% | -1.3% | -33.8%
COc1ccc(Nc2cc(C)nc3ccc(C)cc23)cc1 | ? | 16.4µM* | -20.0% | -23.4% | -3.2% | -39.7%
Cc1nc2sc(C(=O)N(C)c3ccccc3)c(NC(=O)c3ccccc3Cl)c2c(C)c1C | ? | ? | · | 15.7% | · | 8.4%
Cc1cc(Br)ccc1NCc1ccccn1 | ? | -22.5% | 4.0% | -23.7% | -8.3% | -44.0%
C/C(=N\Nc1cccc(C(F)(F)F)c1)c1ccc(O)cc1 | -11.8% | -26.6% | -23.2% | 1.1% | -28.5% | -6.0%
C[C@@H]1CN([C@@H](C)CO)C(=O)CCCn2nncc2CO[C@H]1CN(C)S(=O)(=O)c1ccc(-c2ccccc2)cc1 | ? | -53.9% | 8.4% | 2.1% | -7.7% | -14.3%
CCCCN1C2=C(C(=O)CC(C)(C)C2)C(c2ccccc2)C2=C1c1ccccc1C2=O (stereo not drawn) | ? | 16.4µM* | 19.0% | -2.6% | 1.8% | 4.1%
COc1ccc(Oc2cccc(Cl)c2CNC(=O)c2ccccc2C(=O)O)cc1 | ? | -27.2% | -1.4% | 17.2% | 4.0% | 7.0%
CC1(c2ccccc2)NC(=O)N(CC(=O)Nc2ccc([N+](=O)[O-])cc2)C1=O (stereo not drawn) | 25.9µM* | ? | ? | -12.6% | ? | -4.7%
Cc1cc(NC(=O)c2cccc(S(=O)(=O)N3CCOCC3)c2)c2ccccc2n1 | ? | ? | -11.4% | -2.5% | -3.7% | -21.2%
C=CCSc1ncc(C(=O)OCC)c(N)n1 | -5.3% | 2.3% | 1.9% | -0.8% | -12.5% | -5.3%
CCN(Cc1ccncc1)C(=O)c1cc(COc2ccc(F)cc2Cl)on1 | 16.4µM* | ? | 0.4% | ? | 2.9% | -25.2%
O=C(CN1C(=O)CCSc2ccc(S(=O)(=O)N3CCCC3)cc21)Nc1cccc(F)c1 | 13µM* | ? | · | -2.2% | · | -8.4%
CCOC(=O)c1ccc(N2CC(O)=C(c3nc4ccccc4c(=O)[nH]3)C2=N)cc1 | ? | 10.3µM* | 23.6% | 26.2% | 5.5% | -0.3%
CCOc1ccccc1N(CC(=O)NC1CCCC1)S(=O)(=O)c1ccc(C)cc1 | ? | 20.6µM* | -13.0% | 0.6% | 0.1% | -17.7%
O=C(N/N=C/c1cccs1)c1cccnc1 | 1.1% | 23.1µM* | 10.5% | 11.8% | -3.5% | 3.5%
CN(c1ccccc1)S(=O)(=O)c1cccc(C(=O)Nc2ccc3c(c2)CCC3)c1 | 5.17µM* | 2.59µM* | -0.6% | -34.7% | -0.8% | 6.2%
O=C(CN1C(=O)/C(=C\c2cccc(Br)c2)Oc2ccccc21)NCCCN1CCOCC1 | ? | 18.4µM* | 7.7% | 11.9% | -24.4% | -25.1%
COc1ccccc1/C=C/C=N/n1c(C)nnc1C | 3.4% | -9.6% | 22.9% | -4.7% | 16.2% | 0.891µM*
O=C1C(=Cc2ccccn2)CCc2ccccc21 | 14.6µM* | 4.11µM* | ? | 10µM* | ? | 12.6µM*
N#CC1=C(N)N2C(=C(C#N)C1c1ccc(Br)cc1)Nc1ccccc12 (stereo not drawn) | 6.51µM* | 3.26µM* | ? | 2.82µM* | ? | -43.1%
C=CCNC(=O)c1cc(-c2cccnc2)nc2ccccc12 | -2.6% | -7.2% | 6.3% | 0.0% | 6.0% | 10.4%
SMILES | DT40 TDP1 CPT | DT40 TDP1 no CPT | HT1080-NT tox | TGFb SMAD3 inh | HT1080 IDH1KD tx | HepG2 viability
OC1CCN(c2cc(-c3ccccc3)nc3cc(-c4ccc(F)cc4)nn23)CC1 | 14.5% | ? | 9.9% | -4.3% | 2.3% | -18.8%
CCCCN1C(=O)C(CC(=O)NCc2cccc3ccccc23)CC(C(=O)N(C)C)=C1C (stereo not drawn) | -6.2% | ? | -1.0% | -1.8% | -7.8% | -21.0%
Cc1ccc(C(=O)N2CCN(c3nc4ccccc4n3C)CC2)cc1 | ? | 0.2% | -0.2% | -21.6% | -0.6% | -1.1%
O=[N+]([O-])c1ccc(-[n+]2ccc3ccccc3c2)c([N+](=O)[O-])c1 | 1.03µM* | 1.3µM* | ? | 5.01µM* | ? | 12.6µM*
CC(=O)Nc1ccc(-c2ccnc3c2CC(C)(C(=O)NCc2ccc(N(C)C)cc2)O3)cc1 (stereo not drawn) | ? | ? | ? | -11.2% | -46.6% | 9.2%
COc1cc(-c2nc(S(=O)(=O)c3ccc(C)cc3)c(N3CCOCC3)o2)cc(OC)c1OC | 11.6µM* | 9.2µM* | 3.4% | 1.5% | -14.2% | -17.0%
CC(=O)Nc1cccc(-c2cc(NC(C)=O)c3ncc(-c4cccc(C(C)=O)c4)n3c2)c1 | 23.1µM* | 10.3µM* | -1.4% | -20.7% | ? | -3.9%
Cc1cc(C)cc(OCC(=O)Nc2ccc(Cl)c(-c3nc4ncccc4o3)c2)c1 | 18.4µM* | ? | · | ? | · | -21.6%
CC(C)(C)c1ccc(C(=O)NCc2nnc(SCC(=O)N3CCCC3)o2)cc1 | -18.4% | ? | -5.0% | 4.5% | -7.8% | -9.4%
CCOc1ccc(NC(=O)CCc2nc3cccnc3n2-c2ccccc2)cc1 | ? | ? | · | -14.8% | · | -9.0%
COc1ccc(C(=O)/C=C/Nc2ccc([N+](=O)[O-])cc2C)c(OC)c1 | -24.4% | ? | 14.7% | 15.4% | 11.3% | 4.6%
CCc1ccc(CN(C)C(=O)c2cc(COc3ccc(OC)cc3Cl)on2)nc1 | ? | 29.1µM* | 6.0% | ? | 9.7% | -22.8%
Cc1cc(C)nc(Nc2ccccc2Br)n1 | -15.3% | -29.0% | 4.0% | -5.8% | 3.9% | -10.1%
O=C(Nc1ccc(Nc2ccccc2)cc1)Nc1ccccc1Cl | 18.4µM* | 7.31µM* | ? | ? | ? | -43.1%

High-throughput results: PubChem BioAssay, National Center for Advancing Translational Sciences (NCATS)
